PNC inhibitor: blocks assembly of the perinucleolar compartment; PC3M PTB-GFP, PNC prevalence imaging, 16 h; hits give low values; activity change (PNC), negative = inhibition, % at 10 µM; actives 3.1% (n = 140,000);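 active = readout at or below -70, meaning at least 70% loss of cells showing the perinucleolar compartment, a nuclear body marking cancer cells; inconclusive = readout between -30 and a set limit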
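Read-out is percentage of cells bearing a perinucleolar compartment, from automated 20x imaging of fixed, Hoechst-stained PC3M PTB-GFP cells. Cells were seeded 4 h, then exposed 16 h to compound (23 nl of library stock) in duplicate plates.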
ALDH1A1 block: inhibitors of human aldehyde dehydrogenase 1A1. P00352. Purified ALDH1A1, NADH fluorescence, propionaldehyde substrate. Potency, µM (doses to about 75.3 µM), usual class: inhibitors. actives 7.3% (n = 220,000). AID 1030
HPGD block: blocks human HPGD enzyme activity. actives 4.3% (n = 150,000). purified HPGD, NADH fluorescence kinetic, PGE2 substrate. Potency, µM, actives largely listed as inhibitors. P15428
Target sequence (P15428 whole entry, looked up): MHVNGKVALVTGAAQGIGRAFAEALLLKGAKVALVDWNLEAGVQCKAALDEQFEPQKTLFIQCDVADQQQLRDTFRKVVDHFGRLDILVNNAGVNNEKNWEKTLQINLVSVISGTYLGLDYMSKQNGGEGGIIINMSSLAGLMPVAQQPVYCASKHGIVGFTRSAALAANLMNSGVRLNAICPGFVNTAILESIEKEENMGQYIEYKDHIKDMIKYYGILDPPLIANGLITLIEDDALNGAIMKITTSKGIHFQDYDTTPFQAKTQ
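NADH formation kinetics: reaction with 30 uM PGE2 and 1 mM NAD+ (final), 20 nM enzyme, Tris-HCl pH 8 with Tween 20, after 15 min compound preincubation at room temperature. Fluorescence change, last versus first of five reads.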
Large screens that a line does not name were inactive. Compounds with a hit are over-represented: about 11% of the library has one in this group of screens. Unless noted, calls follow the shape of the dose curve; as a rule, active = well fitted inhibition curve with a large enough effect (not every such curve was filed as active); inconclusive = small, poorly fitted or top-dose-only effect, or another doubt; inactive = no such curve, though single readings can be large or run the other way.

Cn1c([N+](=O)[O-])cnc1CN1CCN(CCO)CC1	none (no result: PNC inhibitor)
COc1ccc(N(C(=O)c2cccc([N+](=O)[O-])c2)S(=O)(=O)c2cccs2)cc1	ALDH1A1 block 25µM (no result: PNC inhibitor, HPGD block)
CCCC(=O)Nc1cccc(NC(=O)c2ccc3c(c2)OCO3)c1	none
CC(C)c1ccc(NC(=O)COC(=O)/C=C/c2cccc([N+](=O)[O-])c2)cc1	PNC inhibitor inconclusive
CC(C)[C@@H](OCc1ccccc1)[C@H](C)CO/N=C1/[C@H]2OC2[C@@H](O)[C@H]2[C@H]1CCn1c(=O)n(-c3ccccc3)c(=O)n12 (stereo partly specified)	none (no result: PNC inhibitor, HPGD block)
O=C1C2=C(Nc3cc([N+](=O)[O-])ccc3N2)O[C@@H]1c1c[nH]c2ccc(COc3ccccc3)cc12	ALDH1A1 block inconclusive (no result: PNC inhibitor)
COc1ccc2[nH]c(=O)c(CN(Cc3ccccc3)Cc3nnnn3CC3CCCO3)cc2c1 (stereo unspecified)	ALDH1A1 block inconclusive, HPGD block inconclusive
O=C(O)Cc1ccc(-n2cccc2)cc1	none (no result: PNC inhibitor, HPGD block)
Cc1ccc(NC2CCCCC2NS(=O)(=O)c2ccc(Cl)cc2)cc1 (stereo unspecified)	PNC inhibitor inconclusive
Cc1ccc(S(=O)(=O)NCCc2ccc(S(N)(=O)=O)cc2)cc1	PNC inhibitor inconclusive, ALDH1A1 block 25µM
CCOC(=O)c1ccccc1NC(=O)CSc1nc(N)cc(=O)[nH]1	none (no result: PNC inhibitor, HPGD block)
O=Cc1cccc(Br)c1	ALDH1A1 block inconclusive (no result: PNC inhibitor)
O=C(O)C[C@H](Cc1ccc2c(c1)OCO2)C(=O)O	none (no result: PNC inhibitor)
CNc1nc(-c2cccnc2)nc2ccccc12	none (no result: PNC inhibitor, HPGD block)
O=C(Nc1ccc(-c2nc3ccccc3o2)cc1)c1ccc(N2CCOCC2)c([N+](=O)[O-])c1	none
COC(=O)CCCC[C@@H]1SC[C@@H](NC(=O)OC)[C@@H]1NC(=O)OC	none
Cc1nc(N2CCCCC2)sc1C(=O)c1ccc(Cl)c([N+](=O)[O-])c1	ALDH1A1 block 7.94µM (no result: PNC inhibitor, HPGD block)
Cc1ccc(C(=O)C(OC(=O)CN2C(=O)c3ccccc3C2=O)c2ccccc2)cc1 (stereo unspecified)	none
Cc1ccc(Nc2cc(=O)oc3ccccc23)c(C)c1	none
COc1ccc(CCNC(=O)CSc2nnc3ccc(-c4cccnc4)nn23)cc1	none (no result: PNC inhibitor, HPGD block)
Cc1ccccc1CNC(=O)C(=O)Nc1nccs1	none (no result: PNC inhibitor, HPGD block)
COc1cc(C(c2c(C)[nH][nH]c2=O)c2c(C)[nH][nH]c2=O)cc(OC)c1OC	none (no result: PNC inhibitor, HPGD block)
O=C(NCC(=O)N(CCN1CCOCC1)C(C(=O)NC1CCCC1)c1ccccc1)c1cccs1 (stereo unspecified)	none (no result: PNC inhibitor, HPGD block)
Cc1nc(-c2ccc(O)c(O)c2)cs1	PNC inhibitor inconclusive, ALDH1A1 block inconclusive, HPGD block 22.4µM
COc1cccc(NC(=O)CSc2nc3ccccc3c(=O)n2Cc2cccs2)c1	ALDH1A1 block inconclusive
N/C(=N\O)c1ccncc1	none (no result: PNC inhibitor, HPGD block)
COC(=O)Cn1c(=NC(=O)C2COc3ccccc3O2)sc2cc(S(N)(=O)=O)ccc21 (stereo unspecified)	PNC inhibitor -134.0
O=C(CSc1ncn[nH]1)c1ccc2c(c1)OCO2	PNC inhibitor inconclusive
Cn1ccnc1Sc1nnnn1-c1ccccc1	PNC inhibitor inconclusive
CN=c1scc(-c2cccs2)n1/N=C/c1ccc(O)c(O)c1O	PNC inhibitor inconclusive, ALDH1A1 block 6.31µM, HPGD block 5.01µM
CC1CCCN(C(=O)C2CCN(CCCc3ccccc3)CC2)C1 (stereo unspecified)	none
COc1ccc(S(=O)(=O)N(Cc2ccccc2)Cc2nc3ccccc3c(=O)[nH]2)cc1	ALDH1A1 block 6.3µM
CC1CC1C(=O)OCC(=O)NC(=O)NC12CC3CC(CC(C3)C1)C2 (stereo unspecified)	none (no result: PNC inhibitor, HPGD block)
CC1CCN(C(=O)c2ccc(CSc3nc4ccncc4n3Cc3ccc(F)cc3)cc2)CC1	HPGD block 0.79µM
CCN(CC)CCNc1nc(-c2ccc(OC)cc2)c(-c2ccc(OC)cc2)s1	none (no result: PNC inhibitor, HPGD block)
O=[N+]([O-])c1c(NCCCO)cc(Sc2ccc(Cl)cc2)c2nonc12	PNC inhibitor inconclusive, ALDH1A1 block 4.47µM
CCCc1cc(C(N)=O)c(NC(=O)c2cc(C)on2)s1	PNC inhibitor inconclusive, ALDH1A1 block inconclusive
CCCCCO	none (no result: PNC inhibitor)
O=C(c1cccnc1)N(Cc1ccccc1)c1ccccc1	none
CCSC(C)CC1C/C(=N/O)c2c(CC)noc2C1 (stereo unspecified)	PNC inhibitor -86, HPGD block inconclusive
COc1ccc(Cl)cc1NC(=O)c1cccc(NC(=O)CCC(=O)O)c1	none
CCOC(=O)C1CCN(C(=O)CSCCSCC(=O)N2CCC(C(=O)OCC)CC2)CC1	ALDH1A1 block 11µM
COc1cccc(-n2cnc3sc(C)cc3c2=O)c1	none (no result: PNC inhibitor, HPGD block)
CC1CN(C(=S)SCCN2Cc3ccccc3C2=O)CC(C)O1 (stereo unspecified)	none
N#CCSc1nc2ccccc2c2nc3ccccc3n12	none
CC/C(=N/Nc1ccccc1)c1cnnc(-c2ccccc2)n1	ALDH1A1 block 10µM
COc1ccccc1/C=C/C(=O)NCc1cccnc1	none (no result: PNC inhibitor, HPGD block)
CC1(C)CC2CN(C(=O)Cc3ccccc3)C(C)(C2)C1 (stereo unspecified)	ALDH1A1 block 18µM (no result: PNC inhibitor, HPGD block)
Cc1ccc(NC(=O)CSc2nnc(CNC(=O)c3cccs3)o2)c(C)c1	none (no result: PNC inhibitor, HPGD block)
O=c1c(Cl)c(Cl)cnn1Cc1nnc(-c2ccccc2Br)o1	ALDH1A1 block 3.5µM (no result: PNC inhibitor, HPGD block)
CCOC(=O)c1ccc(N2C(=O)CC(SCC(=O)Nc3ccc(S(N)(=O)=O)cc3)C2=O)cc1 (stereo unspecified)	ALDH1A1 block 1.6µM (no result: PNC inhibitor, HPGD block)
O=C(c1ccco1)N1CCC[C@@]2(CCN(C(c3ccccc3)c3ccccc3)C2)C1	ALDH1A1 block inconclusive (no result: PNC inhibitor)
N/C(=N\O)c1ccccc1N1CCCCC1	none (no result: PNC inhibitor, HPGD block)
CN(C)c1ccc(/C=N/NC(=O)c2nonc2N)cc1[N+](=O)[O-]	ALDH1A1 block 2µM (no result: PNC inhibitor, HPGD block)
CCOc1ccc(N=Nc2c(N)[nH][nH]c2=O)cc1	PNC inhibitor inconclusive, ALDH1A1 block 19µM
COc1cc(/C=N/NC(=O)c2cccnc2)ccc1OS(=O)(=O)c1ccc(F)cc1	none
CC1=C(C(=O)Nc2ccc(C)cc2C)C(c2ccc(C)o2)NC(=S)N1 (stereo unspecified)	PNC inhibitor inconclusive, ALDH1A1 block inconclusive
CC(NC(=O)CSc1nc2sc3c(c2c(=O)n1-c1ccccc1)CCCC3)c1ccccc1 (stereo unspecified)	PNC inhibitor inconclusive, ALDH1A1 block inconclusive
COc1ccc(CCN2C(=O)C3C4CC(C5C(C(N)=O)=NOC45)C3C2=O)cc1OC (stereo unspecified)	ALDH1A1 block inconclusive
Nc1nn(-c2ccccc2)c(N)c1N=Nc1ccccc1	none
Cn1cnnc1-c1cccc(NC(=O)c2cc(F)c(F)cc2Cl)c1	none (no result: PNC inhibitor, HPGD block)
COc1ccccc1N1C(=O)c2ccccc2NC1c1ccncc1 (stereo unspecified)	ALDH1A1 block inconclusive
CCCCCCN1N=C(C)C(C(=O)c2ccc(Cl)cc2)C1=O (stereo unspecified)	ALDH1A1 block inconclusive
O=[N+]([O-])c1cccnc1N1CCC(c2cc(-c3ccc(Cl)cc3Cl)n[nH]2)CC1	none
COc1ccc(CNc2cc(NCCCO)c([N+](=O)[O-])c3nonc23)cc1	ALDH1A1 block 10µM (no result: PNC inhibitor, HPGD block)
CCOC(=O)C1CCN(C(=O)COC(=O)c2ccc(Br)o2)CC1	PNC inhibitor inconclusive
CCCN(CCC)S(=O)(=O)c1ccc(C(=O)NCc2n[nH]c(=S)n2-c2ccc(Cl)c(Cl)c2)cc1	none (no result: PNC inhibitor, HPGD block)
O=C1CCCC(=O)C1=C1SCCS1	none
CCC(C)NC(=O)C1CCCN1S(=O)(=O)c1ccc(Cl)cc1 (stereo unspecified)	PNC inhibitor -118.9
CC(C)(C)C(=O)NC(=S)NCCc1ccccc1	ALDH1A1 block 28.2µM
COc1ccc(CNC(=O)CN2CCN(S(=O)(=O)c3cccs3)CC2)cc1OC	ALDH1A1 block 11µM (no result: PNC inhibitor, HPGD block)
CCOc1ccc(NCc2nnc(SCc3ccc(Cl)cc3)n2-c2ccccc2)cc1	ALDH1A1 block 16µM

Compound activity (PubChem)
